Experimental findings from PubChem BioAssay (EPA / NIEHS) are described below.

Holding throughout (conditions): mRNA level, 48 h; actives raise or lower the signal
Read-out in assay [1]: Insulin Like Growth Factor 1 (IGF1), IGF1 (gene 3479)
Description: LTEA_HepaRG_IGF1: Life Technologies and Expression Analysis (LTEA) Assay for Insulin Like Growth Factor 1 (IGF1) using HepaRG (AID 2283506). An outline of the steps: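 Differentiated HepaRG cells in serum-free induction medium, exposed 48 h in duplicate to 8 half-log concentrations up to 100 uM in 0.5% DMSO. IGF1 mRNA by Fluidigm qRT-PCR, normalised to ACTB, GAPDH and POLR2A.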

Read-out in assay [2]: Intercellular Adhesion Molecule 1 (ICAM1), ICAM1 (gene 3383)
Description: LTEA_HepaRG_ICAM1: Life Technologies and Expression Analysis (LTEA) Assay for Intercellular Adhesion Molecule 1 (ICAM1) using HepaRG (AID 2283507). An outline of the steps: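 Differentiated human HepaRG cells in serum-free induction medium exposed 48 h in duplicate to 8 half-log concentrations (top 100 uM, 0.5% DMSO). ICAM1 mRNA quantified by TaqMan qRT-PCR, normalized to ACTB, GAPDH and POLR2A; bidirectional fitting versus DMSO.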

Read-out in assay [3]: Insulin-like growth factor-binding protein 1 (IGFBP1), IGFBP1 (gene 3484)
Description: LTEA_HepaRG_IGFBP1: Life Technologies and Expression Analysis (LTEA) Assay for Insulin-like growth factor-binding protein 1 (IGFBP1) using HepaRG (AID 2283508). An outline of the steps: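 HepaRG cells, plated 48 h then switched to serum-free induction medium, exposed in duplicate for 48 h to 8-point half-log series from 100 uM in 0.5% DMSO. mRNA measured by qRT-PCR, normalized to ACTB/GAPDH/POLR2A; bidirectional fit versus DMSO.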

Read-out in assay [4]: Interleukin 6 (IL6), IL6 (gene 3569)
Description: LTEA_HepaRG_IL6: Life Technologies and Expression Analysis (LTEA) Assay for Interleukin 6 (IL6) using HepaRG (AID 2283509). An outline of the steps:
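HepaRG cells exposed in duplicate for 48 h to eight half-log concentrations, top 100 uM, in 0.5% DMSO serum-free induction medium. mRNA measured by qRT-PCR, normalized to ACTB, GAPDH and POLR2A. Bidirectional fit versus DMSO.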

Read-out in assay [5]: Interleukin 6 Receptor (IL6R), IL6R (gene 3570)
Description: LTEA_HepaRG_IL6R: Life Technologies and Expression Analysis (LTEA) Assay for Interleukin 6 Receptor (IL6R) using HepaRG (AID 2283510).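 On AC50: TaqMan qRT-PCR signal normalized to ACTB GAPDH and POLR2A housekeeping genes.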 Put shortly:
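Differentiated HepaRG cells, plated 48 h, then exposed in duplicate for 48 h in serum-free induction medium to 8 half-log concentrations (top 100 uM, 0.5% DMSO). IL6R mRNA measured by TaqMan qRT-PCR, normalized to ACTB/GAPDH/POLR2A; bidirectional fit vs DMSO.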

Read-out in assay [6]: Potassium channel subfamily K member 1 (KCNK1), KCNK1 (gene 3775)
Description: LTEA_HepaRG_KCNK1: Life Technologies and Expression Analysis (LTEA) Assay for Potassium channel subfamily K member 1 (KCNK1) using HepaRG (AID 2283511). Put shortly:
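Differentiated HepaRG cells, 48 h exposure in serum-free induction medium with 0.5% DMSO; 8 concentrations, half-log from 100 uM, duplicate. KCNK1 mRNA by qRT-PCR, normalized to ACTB, GAPDH, POLR2A; bidirectional fit vs DMSO.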

Read-out in assay [7]: Keratin 19 (KRT19), KRT19 (gene 3880)
Description: LTEA_HepaRG_KRT19: Life Technologies and Expression Analysis (LTEA) Assay for Keratin 19 (KRT19) using HepaRG (AID 2283512). An outline of the steps:
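Differentiated HepaRG cells in serum-free induction medium, exposed 48 h in duplicate to 8 half-log concentrations up to 100 uM in 0.5% DMSO. KRT19 mRNA by qRT-PCR, normalized to ACTB, GAPDH, POLR2A; bidirectional fit vs DMSO.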

Read-out in assay [8]: JUN Transcription Factor, JUN (gene 3725)
Description: LTEA_HepaRG_JUN: Life Technologies and Expression Analysis (LTEA) Assay for JUN Transcription Factor using HepaRG (AID 2283513). Put shortly:
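HepaRG cells, 48 h post-plating, exposed 48 h in serum-free induction medium to 8-point half-log series (top 100 uM, 0.5% DMSO), duplicate; mRNA by qRT-PCR (TaqMan, Fluidigm), normalized to ACTB/GAPDH/POLR2A; bidirectional fit vs DMSO.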

Read-out in assay [9]: Lipase C (LIPC), LIPC (gene 3990)
Description: LTEA_HepaRG_LIPC: Life Technologies and Expression Analysis (LTEA) Assay for Lipase C (LIPC) using HepaRG (AID 2283514). Put shortly: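 HepaRG cells, 48 h after plating, treated in duplicate for 48 h in serum-free induction medium over 8 half-log concentrations from 100 uM, 0.5% DMSO. LIPC mRNA by TaqMan qRT-PCR normalized to ACTB/GAPDH/POLR2A; bidirectional fit versus DMSO.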

Read-out in assay [10]: Lipoprotein lipase (LPL), LPL (gene 4023)
Description: LTEA_HepaRG_LPL: Life Technologies and Expression Analysis (LTEA) Assay for Lipoprotein lipase (LPL) using HepaRG (AID 2283515). Put shortly: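 Differentiated HepaRG cells, plated 48 h, then exposed 48 h in serum-free induction medium to 8 concentrations (top 100 uM, half-log steps) in 0.5% DMSO, duplicate. LPL mRNA measured by qRT-PCR, normalized to ACTB, GAPDH and POLR2A.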

Read-out in assay [11]: MicroRNA 122 (MIR122), gene 406906
Description: LTEA_HepaRG_MIR122: Life Technologies and Expression Analysis (LTEA) Assay for MicroRNA 122 (MIR122) using HepaRG (AID 2283516). Further: the transcript read is the microRNA miR-122. An outline of the steps:
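Differentiated human HepaRG cells in serum-free induction medium exposed 48 h to 8 half-log concentrations from 100 uM in 0.5% DMSO, duplicate. MIR122 quantified by Fluidigm TaqMan qRT-PCR, normalised to ACTB, GAPDH, POLR2A; fold change fitted bidirectionally versus DMSO.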

Read-out in assay [12]: matrix metalloproteinase-10 (MMP10), MMP10 (gene 4319)
Description: LTEA_HepaRG_MMP10: Life Technologies and Expression Analysis (LTEA) Assay for matrix metalloproteinase-10 (MMP10) using HepaRG (AID 2283517). An outline of the steps:
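Differentiated HepaRG cells in serum-free induction medium exposed 48 h in duplicate to 8-point half-log series up to 100 uM in 0.5% DMSO. mRNA quantified by qRT-PCR, normalised to ACTB, GAPDH, POLR2A; bidirectional fit versus DMSO.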

Read-out in assay [13]: Paternally Expressed 10 (PEG10), PEG10 (gene 23089)
Description: LTEA_HepaRG_PEG10: Life Technologies and Expression Analysis (LTEA) Assay for Paternally Expressed 10 (PEG10) using HepaRG (AID 2283520). An outline of the steps: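 Differentiated HepaRG cells exposed 48 h in serum-free induction medium to eight half-log concentrations topping at 100 uM, 0.5% DMSO, in duplicate. PEG10 mRNA quantified by TaqMan qRT-PCR, normalized to ACTB, GAPDH and POLR2A; bidirectional fit versus DMSO.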

Read-out in assay [14]: Nuclear factor NF-kappa-B p105 subunit (Homo sapiens) (UniProt P19838)
Description: LTEA_HepaRG_NFKB1: Life Technologies and Expression Analysis (LTEA) Assay for Nuclear Factor Kappa B Subunit 1 (NFKB1) using HepaRG (AID 2283521).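 Further: TaqMan qRT-PCR transcript normalised to ACTB GAPDH and POLR2A housekeeping genes.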 An outline of the steps: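 NFKB1 transcript was measured by TaqMan qRT-PCR on Fluidigm arrays, normalised to three housekeeping genes and fitted in both directions against 0.5% DMSO. HepaRG cells were dosed in duplicate for 48 h in serum-free induction medium, eight half-log steps from 100 uM.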

Read-out in assay [15]: Protein phosphatase 2A (PPP2R4), PTPA (gene 5524)
Description: LTEA_HepaRG_PPP2R4: Life Technologies and Expression Analysis (LTEA) Assay for Protein phosphatase 2A (PPP2R4) using HepaRG (AID 2283522). Put shortly:
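Differentiated human HepaRG cells in serum-free induction medium were exposed 48 h to 8 concentrations (top 100 µM, half-log steps, duplicate) in 0.5% DMSO. PPP2R4 mRNA was measured by TaqMan qRT-PCR, normalised to ACTB, GAPDH and POLR2A, and fitted bidirectionally versus DMSO.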

Read-out in assay [16]: Phosphatase and tensin (PTEN), PTEN (gene 5728)
Description: LTEA_HepaRG_PTEN: Life Technologies and Expression Analysis (LTEA) Assay for Phosphatase and tensin (PTEN) using HepaRG (AID 2283523). An outline of the steps:
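HepaRG cells, 48 h after plating, exposed in duplicate for 48 h in serum-free induction medium to 8 half-log concentrations up to 100 uM (0.5% DMSO). PTEN mRNA by qRT-PCR, normalized to ACTB, GAPDH, POLR2A; bidirectional fit versus DMSO.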

Read-out in assay [17]: solute carrier (SLC22A1), SLC22A1 (gene 6580)
Description: LTEA_HepaRG_SLC22A1: Life Technologies and Expression Analysis (LTEA) Assay for solute carrier (SLC22A1) using HepaRG (AID 2283524). Put shortly:
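Differentiated human HepaRG cells in serum-free induction medium, exposed 48 h in duplicate to 8-point half-log series from 100 µM top in 0.5% DMSO. SLC22A1 mRNA by TaqMan qRT-PCR normalized to ACTB, GAPDH, POLR2A; bidirectional fit versus DMSO.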

Read-out in assay [18]: Pyruvate Dehydrogenase Kinase 4 (PDK4), PDK4 (gene 5166)
Description: LTEA_HepaRG_PDK4: Life Technologies and Expression Analysis (LTEA) Assay for Pyruvate Dehydrogenase Kinase 4 (PDK4) using HepaRG (AID 2283525). Put shortly:
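HepaRG cells plated 48 h, then switched to serum-free induction medium and exposed in duplicate for 48 h to 8 half-log concentrations from 100 uM in 0.5% DMSO. PDK4 mRNA measured by qRT-PCR, normalized to ACTB, GAPDH and POLR2A; bidirectional fit versus DMSO.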

Read-out in another assay: MYC, MYC (gene 4609)
Description: LTEA_HepaRG_MYC: Life Technologies and Expression Analysis (LTEA) Assay for MYC using HepaRG (AID 2283518). An outline of the steps:
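Differentiated HepaRG cells exposed 48 h in serum-free induction medium to 8 concentrations (top 100 uM, half-log steps; 0.5% DMSO), duplicate. MYC mRNA measured by Fluidigm qRT-PCR, normalized to ACTB, GAPDH, POLR2A; bidirectional fit versus DMSO.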

The structures appear in SMILES notation. Activity calls are given as the source filed them. How the source made its calls: active means hit-call score of the fitted dose curve at least 0.9, where 1 is the maximum; inactive means score below 0.9.

Nuclear factor NF-kappa-B p105 subunit (Homo sapiens), sequence (P19838 whole entry, looked up): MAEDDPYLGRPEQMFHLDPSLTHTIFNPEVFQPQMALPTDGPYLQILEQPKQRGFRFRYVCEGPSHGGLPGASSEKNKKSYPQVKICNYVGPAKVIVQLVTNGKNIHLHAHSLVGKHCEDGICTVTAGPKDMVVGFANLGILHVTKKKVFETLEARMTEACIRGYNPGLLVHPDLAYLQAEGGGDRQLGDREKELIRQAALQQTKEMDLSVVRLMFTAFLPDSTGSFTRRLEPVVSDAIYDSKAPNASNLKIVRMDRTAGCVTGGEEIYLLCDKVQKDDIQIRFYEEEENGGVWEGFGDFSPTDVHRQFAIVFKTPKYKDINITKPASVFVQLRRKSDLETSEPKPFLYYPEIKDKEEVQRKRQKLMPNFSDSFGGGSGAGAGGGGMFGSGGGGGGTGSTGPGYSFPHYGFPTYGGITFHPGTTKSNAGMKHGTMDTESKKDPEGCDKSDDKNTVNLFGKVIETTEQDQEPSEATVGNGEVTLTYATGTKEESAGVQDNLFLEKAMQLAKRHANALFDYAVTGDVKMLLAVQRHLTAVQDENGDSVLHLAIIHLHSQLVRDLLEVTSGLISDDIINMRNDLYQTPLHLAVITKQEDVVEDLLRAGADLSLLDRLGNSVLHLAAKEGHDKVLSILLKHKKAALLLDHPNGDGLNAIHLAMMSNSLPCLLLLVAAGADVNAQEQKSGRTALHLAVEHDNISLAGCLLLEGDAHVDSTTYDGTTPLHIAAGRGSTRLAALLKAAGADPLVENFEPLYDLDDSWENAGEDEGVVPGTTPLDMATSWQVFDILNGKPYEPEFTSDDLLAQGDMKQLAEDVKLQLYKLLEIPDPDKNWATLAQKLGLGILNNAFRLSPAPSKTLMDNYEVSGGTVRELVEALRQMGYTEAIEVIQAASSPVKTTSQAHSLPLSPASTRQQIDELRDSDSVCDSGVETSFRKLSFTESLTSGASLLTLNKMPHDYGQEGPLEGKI

Consider `Oc1ccc2ccccc2c1`, for which the compound was classed as inactive in [1], in assay [2], in [3], in assay [4], in [5] and in assay [6]. For the same compound, the compound was classed as inactive in assay [7], in assay [8], in assay [9], in assay [10], in assay [11] and in [12]. Moreover, the result in assay [13], in [14], in assay [15], in assay [16], in assay [17] and in [18] was inactive.

As for `CCCCOC(=O)c1ccc(O)cc1`, the outcome in assay [2], in assay [3], in [4], in [5], in [6] and in assay [8] was inactive. Besides, the compound was called inactive in assay [9], in [10], in [12], in [13], in [15] and in assay [16]. The result in assay [17] and in assay [18] was inactive.

Take `Cc1oc2c(NC(=O)c3c(Cl)cccc3Cl)cccc2c1C(C)(C)O`: the AC50 – broadly, the midpoint of the concentration-response curve, whichever way the signal moves – is 50 µM (active) in [2]; 37.8 µM (active) in assay [3]; 66.2 µM (active) in assay [4]; 23.8 µM (active) in assay [5]; 43.6 µM (active) in assay [6]; 37.6 µM (active) in assay [9]. Moreover, the AC50 is 14 µM (active) in assay [10]; 38.6 µM (active) in [11]; 70.8 µM (active) in assay [12]; 3.27 µM (active) in assay [13]; 50 µM (active) in [17]; 14.9 µM (active) in assay [18]. The outcome in assay [8], in [15] and in assay [16] was inactive.

For the compound `CCCCCCCCOC(=O)c1cc(O)c(O)c(O)c1`, the compound was called inactive in assay [2], in assay [3], in [5], in assay [6], in assay [8] and in assay [9]. For the same compound, the outcome in assay [10] was “inactive”; in assay [11] it was “inactive”; in assay [12], “inactive”; with MYC, MYC (gene 4609) it was “inactive”; in assay [13] it was “inactive”; in [14], “inactive”. Further, the call in assay [15], in [16], in [17] and in [18] was inactive. Also, the half-maximal activity concentration (AC50) in [4] is 50 µM (active).
